Compound activity: PubChem, several laboratories
F-actin modifier: modifiers of cytoskeleton assembly; hit rate 0.18% among 91,000; AID 836; inhibition, % at 2 µM; HUVEC TNFa F-actin phalloidin imaging, high content;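 active = inhibition above the batch mean plus 3 SD and confirmed as a hit by visual image inspection, cut at about 30% in these data, passing the limit was not always enough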
E-sel TNF inh: TNF alpha driven E-selectin expression inhibition; inhibition, % at 2 µM; HUVEC TNFa-induced E-selectin immunofluorescence, high content; AID 1246; hit rate 0.71% among 120,000;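 active = inhibition above the batch mean plus 3 SD, and confirmed as a hit on visual image review, cut at about 43% in these data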;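 also: 0% = TNF-stimulated DMSO wells and 100% = unstimulated control wells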
CYP2C19 activ: cytochrome P450 2C19 (human) activation | P33261 | recombinant CYP2C19, luciferin-H EGE luminescence; hits give high values; 0 = fully inhibited enzyme, 1 = untreated enzyme | activation factor at 5 µM | 96,000 tested, under 10 active | AID 1025;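 active = activation factor of at least 2 at 5 µM in the primary screen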;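 also: 0 = wells with 2.5 mM tranylcypromine and 1 = vehicle-only wells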
CYP2C9 act: increases human cytochrome P450 2C9 activity. activation factor at 5 µM. recombinant CYP2C9, luciferin-H conversion, luminescence; hits give high values; factor 1 = untreated enzyme, 0 = blocked. hit rate 1.4% among 96,000;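 active = activation factor of 2 or more for CYP2C9 at a 5 µM dose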;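 also: 0 = sulfaphenazole-blocked wells and 1 = vehicle-only wells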
Target sequence (P11712 whole entry, looked up): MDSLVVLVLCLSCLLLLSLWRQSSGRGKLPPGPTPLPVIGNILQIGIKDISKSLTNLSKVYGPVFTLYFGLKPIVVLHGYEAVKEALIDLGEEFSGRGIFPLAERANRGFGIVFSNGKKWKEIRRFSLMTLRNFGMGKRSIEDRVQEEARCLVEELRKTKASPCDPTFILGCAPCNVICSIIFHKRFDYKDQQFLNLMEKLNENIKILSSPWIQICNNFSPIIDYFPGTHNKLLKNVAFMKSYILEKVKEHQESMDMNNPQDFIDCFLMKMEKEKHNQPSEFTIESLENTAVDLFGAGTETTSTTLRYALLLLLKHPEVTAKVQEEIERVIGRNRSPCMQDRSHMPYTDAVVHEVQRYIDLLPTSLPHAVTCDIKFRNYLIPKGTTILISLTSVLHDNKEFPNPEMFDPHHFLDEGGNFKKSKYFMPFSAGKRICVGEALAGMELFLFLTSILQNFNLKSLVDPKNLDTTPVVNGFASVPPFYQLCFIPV
CYP2C9 inh: human CYP2C9 inhibition; inhibition, % at 5 µM; P11712; CYP2C9 Supersomes, luciferin-H conversion, luminescence; AID 777; hit rate 20% among 96,000;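 active = blocking of liver enzyme CYP2C9 beyond about 50% at 5 µM, limit read from the data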
CYP2C19 inh: blocks human cytochrome P450 2C19 | P33261 | CYP2C19 Supersomes, luciferin-H EGE luminescence, 30 min | inhibition, % at 5 µM | hit rate 21% among 96,000;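 active = CYP2C19 inhibition above a set limit at 5 µM in the primary screen, cut at about 50% in these data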;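 also: plate controls were negative control wells for no effect and 2.5 mM tranylcypromine positive control for full effect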
The depositor's hits bear a star. Compounds with a hit are over-represented: about 22% of the library has one in this group of screens.

N#Cc1nc(Cc2ccccc2)oc1NCCCn1ccnc1 was read as F-actin modifier 16, CYP2C19 activ 0.1, CYP2C9 act 0.2, CYP2C9 inh 77* and CYP2C19 inh 92*.
`Cc1cccc(OCC(=O)N2CCC(c3ccccc3)C2)c1` (stereo not drawn) gave F-actin modifier 2, E-sel TNF inh -29, CYP2C19 activ 0.5, CYP2C9 act 0.9, CYP2C9 inh 14 and CYP2C19 inh 46.
`COc1ccc(C/C(O)=C(\C#N)c2nc3ccccc3s2)cc1` gave F-actin modifier 2, E-sel TNF inh -24, CYP2C19 activ 1, CYP2C9 act 0.3, CYP2C9 inh 68* and CYP2C19 inh -1.
`CCOC(=O)c1c(/N=C/N(C)C)sc(C(=O)OC)c1C` gave F-actin modifier -12, E-sel TNF inh -9, CYP2C19 activ 0.2, CYP2C9 act 0.5, CYP2C9 inh 50 and CYP2C19 inh 78*.
`Cc1ccc(S(=O)(=O)CCC(=O)OCC(=O)c2c[nH]c3ccccc23)cc1` gave E-sel TNF inh 1.
For CCc1cc2c(=O)n(-c3ccc(Br)cc3)cnc2s1 the results were F-actin modifier 8, E-sel TNF inh -2, CYP2C19 activ 0.9, CYP2C9 act 0.8, CYP2C9 inh 17 and CYP2C19 inh 6.
For COc1ccc(CN(Cc2ccccn2)S(=O)(=O)c2ccc(-n3cnnn3)c(OC)c2)cc1 the results were F-actin modifier 0, E-sel TNF inh 39, CYP2C19 activ 0.1, CYP2C9 act 0.1, CYP2C9 inh 92* and CYP2C19 inh 89*.
For N#Cc1ccc(CSc2nnc(Cc3cccs3)n2Cc2ccco2)cc1 the results were F-actin modifier 2, E-sel TNF inh 38, CYP2C19 activ 0.1, CYP2C9 act 0.3, CYP2C9 inh 66* and CYP2C19 inh 93*.
For O=C(COc1ccccc1)NCCSc1ccccc1 the results were F-actin modifier -14, E-sel TNF inh 19, CYP2C19 activ 0, CYP2C9 act 0.4, CYP2C9 inh 60* and CYP2C19 inh 97*.
`O=C(NC1CCN(C(=S)NCc2ccco2)CC1)C12CC3CC(CC(C3)C1)C2` gave F-actin modifier -10, CYP2C19 activ 0.3, CYP2C9 act 0.7, CYP2C9 inh 30 and CYP2C19 inh 67*.
`CC#CCC(CC#CC)c1nc2ccccc2c(=O)n1N` gave E-sel TNF inh -11.
`NC(=O)C1(N2CCCCC2)CCN(C(=O)c2ccccc2)CC1` gave F-actin modifier -3, E-sel TNF inh -4, CYP2C19 activ 0.9, CYP2C9 act 0.9, CYP2C9 inh 9 and CYP2C19 inh 11.
Screening NNS(=O)(=O)c1ccc(Cc2ncc(C(F)(F)F)cc2Cl)s1 returned F-actin modifier 9, E-sel TNF inh 4, CYP2C19 activ 0.3, CYP2C9 act 0.7, CYP2C9 inh 30 and CYP2C19 inh 70*.
CC(=O)/C(=N\Nc1ccc(C)cc1)N1CCOCC1 was read as F-actin modifier -6, E-sel TNF inh -39, CYP2C19 activ 0.2, CYP2C9 act 0.6, CYP2C9 inh 36 and CYP2C19 inh 80*.
For COc1ccc(CSc2nnnn2C)cc1F the results were F-actin modifier -8, E-sel TNF inh 6, CYP2C19 activ 0.3, CYP2C9 act 1, CYP2C9 inh -3 and CYP2C19 inh 72*.
O=C(C/C=N/OCc1c(Cl)cccc1Cl)c1cnc(-c2ccccc2)s1 was read as F-actin modifier 8, E-sel TNF inh -7, CYP2C19 activ 0.9, CYP2C9 act 0.6, CYP2C9 inh 40 and CYP2C19 inh 5.
For CCCC1=C(C(=O)OCC)C(c2ccncc2)n2ncnc2N1 (stereo not drawn) the results were E-sel TNF inh 3, CYP2C19 activ 0.2, CYP2C9 act 0, CYP2C9 inh 97* and CYP2C19 inh 78*.
For O=C(c1ccccc1)N1CCN(C(=O)c2cc3ccccc3o2)CC1 the results were F-actin modifier 21, E-sel TNF inh 36, CYP2C19 activ 0.6, CYP2C9 act 0.7, CYP2C9 inh 28 and CYP2C19 inh 41.
Cc1cccc(NC(=O)C23CCC(C)(/C(=N/O)C2)C3(C)C)c1 (stereo not drawn) was read as F-actin modifier -15, E-sel TNF inh 4, CYP2C19 activ 0.7, CYP2C9 act 1, CYP2C9 inh -3 and CYP2C19 inh 30.
For O=c1[nH]c(/C=C\c2cccs2)nc(O)c1[N+](=O)[O-] the results were E-sel TNF inh -37.
`COc1ccc(CNc2nc3c(c(=O)n(Cc4ccc(F)cc4)c(=O)n3C)n2C)cc1` gave F-actin modifier -22, E-sel TNF inh -25, CYP2C19 activ 0.1, CYP2C9 act 0.2, CYP2C9 inh 81* and CYP2C19 inh 91*.
For COc1ccc(S(=O)(=O)N(C)CC(=O)Nc2ccccc2OC)cc1C the results were F-actin modifier -8, E-sel TNF inh -5, CYP2C19 activ 0.1, CYP2C9 act 1.3, CYP2C9 inh -29 and CYP2C19 inh 93*.
`O=C(COC(=O)CCCOc1ccc(Cl)cc1Cl)NCc1ccc(F)cc1` gave E-sel TNF inh -6.
Screening C/C(=N/NC(=O)c1cc(C(C)C)[nH]n1)c1cccs1 returned F-actin modifier -1, E-sel TNF inh -29, CYP2C19 activ 1, CYP2C9 act 0.8, CYP2C9 inh 19 and CYP2C19 inh -1.
CCn1c(SCC(=O)N2CCCCC2C)nc2ccsc2c1=O (stereo not drawn) was read as F-actin modifier 2, E-sel TNF inh -4, CYP2C19 activ 0.9, CYP2C9 act 0.7, CYP2C9 inh 28 and CYP2C19 inh 12.
`O=C(COC(=O)c1ccc(Br)o1)NCc1cccs1` gave F-actin modifier 1, E-sel TNF inh 19, CYP2C19 activ 0.3, CYP2C9 act 0.8, CYP2C9 inh 20 and CYP2C19 inh 67*.
`CCOc1cccc(CNn2cnnc2)c1OCc1ccccc1Cl` gave E-sel TNF inh -50, CYP2C19 activ 0.2, CYP2C9 act 0.8, CYP2C9 inh 20 and CYP2C19 inh 76*.
Nc1nonc1-n1nnc(C(=O)O)c1-c1cccs1 was read as F-actin modifier 2, E-sel TNF inh 14, CYP2C19 activ 0.9, CYP2C9 act 0.2, CYP2C9 inh 84* and CYP2C19 inh 10.
`CCOC(=O)CNC(=O)CSc1cc(C)nc2ccc(OC)cc12` gave E-sel TNF inh -16.
Cc1cc(C(=O)c2ccccc2)c(NC(=O)CCl)s1 was read as E-sel TNF inh 18.
Screening Brc1ccc(N=Cc2ccccn2)cc1 returned E-sel TNF inh -9.
`CCC(=O)Oc1ccc(C(=O)Nc2cccc(C(=O)c3ccccc3)c2)cc1` gave F-actin modifier 11, E-sel TNF inh 21, CYP2C19 activ 0.3, CYP2C9 act 0.3, CYP2C9 inh 73* and CYP2C19 inh 71*.
